# Reference: PubChem BioAssay (EPA / NIEHS)
# “And” between values parts separate entries of the source, which are not always exact repeats. Identical values can stand only once. Results filed as inconclusive are left out. The source made the active and inactive calls. How the source made its calls, unless noted: active means hit-call score of the fitted dose curve at least 0.9, where 1 is the maximum; inconclusive means response in the unintended direction; inactive means score below 0.9.
# How the values were obtained:
# [1] = biological target: human CYP1A2, CYP1A2 (gene 1544) (UniProt P05177); test: NVS_ADME_hCYP1A2: NovaScreen (NVS) CYP450-related Enzyme Activity (ADME) Assay for human CYP1A2 (AID 2283102);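 further: potency for inhibition since loss of fluorescence marks reduced CYP1A2 activity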
# In short: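 Enzyme activity of insect-cell-expressed human CYP1A2 measured by fluorescence 0.5 h after compound addition, relative to acetonitrile. Compounds first tested in duplicate at 10 uM, actives followed up in concentration series.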
# [2] = biological target: Cytochrome P450 2C18 (Homo sapiens) (UniProt P33260); test: NVS_ADME_hCYP2C18: NovaScreen (NVS) CYP450-related Enzyme Activity (ADME) Assay for human CYP2C18 (AID 2283103; active means hit-call score of the fitted dose curve at least 0.9, where 1 is the maximum; inactive means score below 0.9)
# In short: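 Enzyme activity measured by fluorescence 0.5 h after compound addition, using recombinant CYP2C18 and a specific substrate. Actives from duplicate 10 uM screening were retested in concentration series (top 20 uM); acetonitrile served as negative baseline.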
# [3] = biological target: human CYP2J2, CYP2J2 (gene 1573) (UniProt P51589); test: NVS_ADME_hCYP2J2: NovaScreen (NVS) CYP450-related Enzyme Activity (ADME) Assay for human CYP2J2 (AID 2283106)
# In short: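 Chemicals were first tested at 10 uM in duplicate, and hits meeting criteria such as 30% inhibition were run in singleton concentration series with a 20 uM top concentration. Enzyme activity of recombinant CYP2J2 was measured by fluorescence after 1 h, relative to acetonitrile.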
# [4] = biological target: human CYP2D6, CYP2D6 (gene 1565) (UniProt P10635); test: NVS_ADME_hCYP2D6: NovaScreen (NVS) CYP450-related Enzyme Activity (ADME) Assay for human CYP2D6 (AID 2283107)
# In short: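 Fluorescence readout of recombinant CYP2D6 (insect-cell derived) activity after 1 h incubation with test chemical. Acetonitrile served as baseline, loss-of-signal direction. Single-concentration duplicate screening at 10 uM preceded concentration-response retesting.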
# [5] = biological target: human CYP2C9, CYP2C9 (gene 1559) (UniProt P11712); test: NVS_ADME_hCYP2C9: NovaScreen (NVS) CYP450-related Enzyme Activity (ADME) Assay for human CYP2C9 (AID 2283108)
# In short: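 Cell-free assay of recombinant human CYP2C9 produced in Sf9 cells, with enzyme activity read by fluorescence intensity 0.75 h after compound addition. Loss of signal versus an acetonitrile negative control indicates inhibition. Primary screen used 10 uM in duplicate; actives were retested in concentration series.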
# [6] = biological target: Cytochrome P450 2C19 (Homo sapiens) (UniProt P33261); test: NVS_ADME_hCYP2C19: NovaScreen (NVS) CYP450-related Enzyme Activity (ADME) Assay for human CYP2C19 (AID 2283113);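 on AC50: potency for inhibition seen as loss of fluorescent signal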
# In short: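 Compounds first screened in duplicate at 10 uM, then confirmed in concentration series. Insect-cell-expressed human CYP2C19 turned over a fluorogenic substrate, and fluorescence was read after 1 h. Inhibition taken as signal loss relative to acetonitrile.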
# [7] = biological target: rat CYP2A1, Cyp2a1 (gene 24894) (UniProt P11711); test: NVS_ADME_rCYP2A1: NovaScreen (NVS) CYP450-related Enzyme Activity (ADME) Assay for rat CYP2A1 (AID 2283114; active means hit-call score of the fitted dose curve at least 0.9, where 1 is the maximum; inactive means score below 0.9)
# In short: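 Cell-free fluorescence enzyme-activity read on recombinant rat CYP2A1, taken 0.75 h post-dosing. Compounds were screened in duplicate at 10 uM, then hits tested in concentration series (max 20 uM); inhibition scored relative to acetonitrile baseline.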
# [8] = biological target: human CYP4F12, CYP4F12 (gene 66002) (UniProt Q9HCS2); test: NVS_ADME_hCYP4F12: NovaScreen (NVS) CYP450-related Enzyme Activity (ADME) Assay for human CYP4F12 (AID 2283111)
# In short: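 Recombinant enzyme with a fluorescent substrate, signal read at 0.5 h post-dose; activity loss analysed relative to acetonitrile. Compounds first run in duplicate at 10 uM, with follow-up concentration-response testing of actives.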
# [9] = biological target: Cytochrome P450 3A4 (Homo sapiens) (UniProt P08684); test: NVS_ADME_hCYP3A4: NovaScreen (NVS) CYP450-related Enzyme Activity (ADME) Assay for human CYP3A4 (AID 2283110)
# In short: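 Activity is derived from decreased fluorescence intensity relative to acetonitrile, measured 0.33 hour after dosing insect-cell-expressed CYP3A4 in a cell-free format. Screening used 10 uM in duplicate before concentration-response follow-up.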
# [10] = biological target: human CYP2C8, CYP2C8 (gene 1558) (UniProt P10632); test: NVS_ADME_hCYP2C8: NovaScreen (NVS) CYP450-related Enzyme Activity (ADME) Assay for human CYP2C8 (AID 2283104; active means hit-call score of the fitted dose curve at least 0.9, where 1 is the maximum; inactive means score below 0.9)
# In short: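 Fluorescence readout of substrate turnover by recombinant CYP2C8 after 0.5 h, baseline acetonitrile. Single-concentration duplicate screen at 10 uM preceded singleton concentration series (max 20 uM) for compounds passing the inhibition threshold.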
# Chain of human CYP1A2, CYP1A2 (gene 1544) (P05177 whole entry, looked up): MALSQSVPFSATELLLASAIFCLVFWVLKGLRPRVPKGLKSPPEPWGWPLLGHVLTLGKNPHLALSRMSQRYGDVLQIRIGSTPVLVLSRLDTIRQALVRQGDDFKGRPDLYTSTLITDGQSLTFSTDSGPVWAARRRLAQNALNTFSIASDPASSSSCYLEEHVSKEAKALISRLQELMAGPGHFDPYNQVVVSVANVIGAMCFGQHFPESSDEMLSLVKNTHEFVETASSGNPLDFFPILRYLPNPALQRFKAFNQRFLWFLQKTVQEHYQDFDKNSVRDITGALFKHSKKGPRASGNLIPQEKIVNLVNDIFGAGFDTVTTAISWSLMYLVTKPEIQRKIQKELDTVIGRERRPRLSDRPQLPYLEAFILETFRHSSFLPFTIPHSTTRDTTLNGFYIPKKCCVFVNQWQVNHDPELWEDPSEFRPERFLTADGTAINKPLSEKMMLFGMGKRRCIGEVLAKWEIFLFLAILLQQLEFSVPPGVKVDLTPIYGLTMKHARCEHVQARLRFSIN
# Chain of human CYP2J2, CYP2J2 (gene 1573) (P51589 whole entry, looked up): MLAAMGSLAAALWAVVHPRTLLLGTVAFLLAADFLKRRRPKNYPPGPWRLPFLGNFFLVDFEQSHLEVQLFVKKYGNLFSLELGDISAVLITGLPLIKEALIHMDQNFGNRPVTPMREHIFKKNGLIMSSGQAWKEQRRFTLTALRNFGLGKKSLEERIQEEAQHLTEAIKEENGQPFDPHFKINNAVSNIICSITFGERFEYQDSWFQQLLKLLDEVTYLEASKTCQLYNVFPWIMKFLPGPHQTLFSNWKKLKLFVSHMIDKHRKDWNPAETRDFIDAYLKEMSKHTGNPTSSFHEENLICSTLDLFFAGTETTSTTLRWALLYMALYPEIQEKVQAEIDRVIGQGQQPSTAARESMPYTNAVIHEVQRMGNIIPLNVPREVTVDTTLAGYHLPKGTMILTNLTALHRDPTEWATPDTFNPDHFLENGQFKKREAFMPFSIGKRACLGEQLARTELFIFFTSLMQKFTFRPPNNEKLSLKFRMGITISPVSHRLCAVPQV
# Chain of Cytochrome P450 2C18 (Homo sapiens) (P33260 whole entry, looked up): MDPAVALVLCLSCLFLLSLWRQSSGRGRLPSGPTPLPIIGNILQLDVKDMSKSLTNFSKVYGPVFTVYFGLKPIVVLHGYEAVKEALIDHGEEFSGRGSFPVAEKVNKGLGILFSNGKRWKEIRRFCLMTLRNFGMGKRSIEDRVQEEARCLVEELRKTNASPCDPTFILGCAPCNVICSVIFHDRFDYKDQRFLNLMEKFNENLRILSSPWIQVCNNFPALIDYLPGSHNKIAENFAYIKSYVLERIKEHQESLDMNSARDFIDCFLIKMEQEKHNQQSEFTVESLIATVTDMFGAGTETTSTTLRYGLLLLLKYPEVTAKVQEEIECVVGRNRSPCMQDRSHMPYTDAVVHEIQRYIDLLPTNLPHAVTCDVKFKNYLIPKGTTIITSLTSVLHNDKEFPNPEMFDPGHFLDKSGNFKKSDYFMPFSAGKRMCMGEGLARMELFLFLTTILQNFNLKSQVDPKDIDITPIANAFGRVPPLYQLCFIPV
# Chain of human CYP2D6, CYP2D6 (gene 1565) (P10635 whole entry, looked up): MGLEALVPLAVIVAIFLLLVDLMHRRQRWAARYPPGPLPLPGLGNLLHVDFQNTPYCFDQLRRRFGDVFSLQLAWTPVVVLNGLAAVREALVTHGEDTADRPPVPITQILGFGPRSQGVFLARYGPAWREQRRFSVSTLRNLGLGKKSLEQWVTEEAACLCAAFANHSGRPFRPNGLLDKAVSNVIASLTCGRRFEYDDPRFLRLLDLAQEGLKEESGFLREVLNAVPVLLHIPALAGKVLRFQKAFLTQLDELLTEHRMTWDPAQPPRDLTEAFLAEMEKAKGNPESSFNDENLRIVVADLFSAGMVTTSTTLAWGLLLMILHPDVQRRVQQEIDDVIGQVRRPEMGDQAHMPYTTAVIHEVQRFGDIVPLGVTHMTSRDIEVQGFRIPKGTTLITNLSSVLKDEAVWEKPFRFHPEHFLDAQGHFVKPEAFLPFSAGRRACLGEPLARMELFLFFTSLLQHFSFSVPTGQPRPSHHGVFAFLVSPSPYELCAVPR
# Chain of human CYP2C9, CYP2C9 (gene 1559) (P11712 whole entry, looked up): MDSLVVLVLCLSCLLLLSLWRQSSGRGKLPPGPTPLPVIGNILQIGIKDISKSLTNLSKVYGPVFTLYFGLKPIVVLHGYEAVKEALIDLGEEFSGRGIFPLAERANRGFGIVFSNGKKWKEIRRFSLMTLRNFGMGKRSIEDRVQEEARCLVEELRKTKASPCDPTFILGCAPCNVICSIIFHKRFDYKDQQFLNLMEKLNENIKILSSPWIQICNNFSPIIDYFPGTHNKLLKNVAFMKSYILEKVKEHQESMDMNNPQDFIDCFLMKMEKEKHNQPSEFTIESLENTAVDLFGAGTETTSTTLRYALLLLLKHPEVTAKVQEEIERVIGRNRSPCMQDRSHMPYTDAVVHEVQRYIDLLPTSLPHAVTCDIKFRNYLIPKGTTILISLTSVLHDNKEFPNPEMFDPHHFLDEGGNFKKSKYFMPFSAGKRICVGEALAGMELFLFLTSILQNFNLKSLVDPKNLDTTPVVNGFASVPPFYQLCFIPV
# Chain of rat CYP2A1, Cyp2a1 (gene 24894) (P11711 whole entry, looked up): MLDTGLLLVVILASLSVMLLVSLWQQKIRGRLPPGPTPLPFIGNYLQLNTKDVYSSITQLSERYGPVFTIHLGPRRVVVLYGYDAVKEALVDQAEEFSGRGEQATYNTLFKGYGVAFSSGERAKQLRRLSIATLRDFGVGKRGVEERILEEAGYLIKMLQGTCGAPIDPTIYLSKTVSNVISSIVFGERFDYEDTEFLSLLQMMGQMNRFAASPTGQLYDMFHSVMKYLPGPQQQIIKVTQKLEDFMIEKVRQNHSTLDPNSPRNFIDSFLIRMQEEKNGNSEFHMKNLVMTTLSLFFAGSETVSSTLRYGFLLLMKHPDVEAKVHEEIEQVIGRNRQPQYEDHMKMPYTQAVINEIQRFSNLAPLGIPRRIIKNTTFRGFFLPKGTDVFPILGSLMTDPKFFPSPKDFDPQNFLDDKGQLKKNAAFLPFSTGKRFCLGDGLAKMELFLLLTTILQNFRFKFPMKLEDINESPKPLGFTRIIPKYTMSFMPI
# Chain of Cytochrome P450 3A4 (Homo sapiens) (P08684 whole entry, looked up): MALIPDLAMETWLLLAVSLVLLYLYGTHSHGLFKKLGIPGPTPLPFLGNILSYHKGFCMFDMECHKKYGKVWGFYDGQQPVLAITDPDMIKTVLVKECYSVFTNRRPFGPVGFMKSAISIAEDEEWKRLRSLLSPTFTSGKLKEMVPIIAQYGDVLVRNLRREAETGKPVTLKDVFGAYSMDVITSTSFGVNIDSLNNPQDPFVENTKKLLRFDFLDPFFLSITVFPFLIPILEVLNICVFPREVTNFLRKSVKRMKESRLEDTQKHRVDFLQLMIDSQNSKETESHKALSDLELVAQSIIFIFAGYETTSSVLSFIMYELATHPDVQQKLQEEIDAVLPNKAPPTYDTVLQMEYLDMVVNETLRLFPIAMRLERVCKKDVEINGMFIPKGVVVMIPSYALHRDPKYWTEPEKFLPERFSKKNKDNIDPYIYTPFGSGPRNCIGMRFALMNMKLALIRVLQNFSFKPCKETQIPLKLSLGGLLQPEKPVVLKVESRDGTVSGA
# Chain of human CYP2C8, CYP2C8 (gene 1558) (P10632 whole entry, looked up): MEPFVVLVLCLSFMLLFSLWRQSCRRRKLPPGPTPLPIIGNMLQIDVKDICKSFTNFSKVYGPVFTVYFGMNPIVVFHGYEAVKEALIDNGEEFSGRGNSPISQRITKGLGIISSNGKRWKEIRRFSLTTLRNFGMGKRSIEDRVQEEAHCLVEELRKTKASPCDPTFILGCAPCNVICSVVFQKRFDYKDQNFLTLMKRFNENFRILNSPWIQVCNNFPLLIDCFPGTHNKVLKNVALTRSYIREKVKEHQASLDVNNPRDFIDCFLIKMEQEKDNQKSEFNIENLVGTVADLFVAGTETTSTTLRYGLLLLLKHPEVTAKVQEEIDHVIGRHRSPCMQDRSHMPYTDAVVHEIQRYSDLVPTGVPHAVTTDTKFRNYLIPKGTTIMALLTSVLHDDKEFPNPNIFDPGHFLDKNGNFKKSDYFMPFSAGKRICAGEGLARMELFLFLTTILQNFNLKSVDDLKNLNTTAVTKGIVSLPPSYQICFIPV
# Chain of human CYP4F12, CYP4F12 (gene 66002) (Q9HCS2 whole entry, looked up): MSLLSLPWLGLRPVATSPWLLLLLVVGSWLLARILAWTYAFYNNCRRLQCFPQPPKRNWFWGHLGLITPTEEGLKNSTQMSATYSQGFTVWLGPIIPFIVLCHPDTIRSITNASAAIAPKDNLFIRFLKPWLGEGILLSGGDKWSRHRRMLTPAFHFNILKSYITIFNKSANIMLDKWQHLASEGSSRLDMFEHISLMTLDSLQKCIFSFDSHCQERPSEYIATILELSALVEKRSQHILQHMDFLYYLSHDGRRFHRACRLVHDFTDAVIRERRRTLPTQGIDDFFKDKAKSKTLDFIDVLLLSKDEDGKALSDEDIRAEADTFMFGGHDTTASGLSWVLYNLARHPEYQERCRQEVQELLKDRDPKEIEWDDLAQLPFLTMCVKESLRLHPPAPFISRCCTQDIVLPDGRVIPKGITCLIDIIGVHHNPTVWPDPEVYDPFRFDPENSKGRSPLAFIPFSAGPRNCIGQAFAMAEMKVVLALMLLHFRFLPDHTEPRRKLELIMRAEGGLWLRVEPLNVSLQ
compound,measurement,setting,value
COc1ccc(-c2ccccc2)cc1NNC(=O)OC(C)C,AC50,[1],956 nM (active)
same,AC50,[2],684 nM (active)
same,AC50,[3],407 nM (active)
same,outcome,[4],inactive
same,AC50,[5],1.07 µM (active)
same,AC50,[6],447 nM (active)
CC(C)NC(=O)N1CC(=O)N(c2cc(Cl)cc(Cl)c2)C1=O,AC50,[1],5750 nM (active)
same,outcome,[2],inactive
same,AC50,[5],4.01 µM (active)
same,AC50,[6],2060 nM (active)
CC1(C)CCC(=Cc2ccc(Cl)cc2)C1(O)Cn1cncn1 (stereo unspecified),AC50,[2],2030 nM (active)
same,AC50,[5],0.289 µM (active)
same,AC50,[6],252 nM (active)
same,AC50,[7],1110 nM (active)
CCCCC(O)(Cn1cncn1)c1ccc(Cl)cc1Cl (stereo unspecified),AC50,[2],1590 nM (active)
same,AC50,[5],0.554 µM (active)
same,AC50,[8],2520 nM (active)
same,AC50,[6],426 nM (active)
same,AC50,[7],1300 nM (active)
CC(C)(C)C(=O)C(Oc1ccc(Cl)cc1)n1cncn1 (stereo unspecified),AC50,[2],8280 nM (active)
same,AC50,[5],6.98 µM (active) and 4.65 µM (active)
same,AC50,[9],5810 nM (active)
same,AC50,[6],1320 nM (active)
COP(=S)(OC)SCn1nnc2ccccc2c1=O,AC50,[1],2790 nM (active)
same,AC50,[2],1930 nM (active)
same,AC50,[10],6730 nM (active)
same,AC50,[3],1870 nM (active)
same,AC50,[4],4190 nM (active)
same,AC50,[5],5.2 µM (active)
same,AC50,[6],257 nM (active)
same,AC50,[7],3240 nM (active)
CCN(CC)c1nc(C)cc(OP(=S)(OC)OC)n1,AC50,[1],1410 nM (active)
same,AC50,[5],7.09 µM (active)
same,AC50,[6],773 nM (active)
N#Cc1c[nH]cc1-c1cccc2c1OC(F)(F)O2,AC50,[1],353 nM (active)
CSC(=O)c1c(C(F)F)nc(C(F)(F)F)c(C(=O)SC)c1CC(C)C,AC50,[1],3300 nM (active)
same,AC50,[4],6580 nM (active)
same,AC50,[6],7010 nM (active)
CCN(CC)C(=O)C(C)Oc1cccc2ccccc12 (stereo unspecified),AC50,[2],10800 nM (active)
same,AC50,[5],4.54 µM (active)
same,AC50,[6],1150 nM (active)
CC(C)Oc1cccc(NC(=O)c2ccccc2C(F)(F)F)c1,AC50,[1],6370 nM (active)
same,AC50,[2],2660 nM (active)
same,AC50,[5],3.19 µM (active)
same,AC50,[6],4900 nM (active)
same,outcome,[7],inactive
CCCCOCN(C(=O)CCl)c1c(CC)cccc1CC,AC50,[2],6710 nM (active)
same,AC50,[5],5.52 µM (active)
same,AC50,[9],9740 nM (active)
same,AC50,[6],1280 nM (active)
CNC(=O)Oc1cccc2ccccc12,AC50,[1],5350 nM (active)
COP(=S)(OC)Oc1ccc([N+](=O)[O-])c(C)c1,AC50,[1],516 nM (active)
same,AC50,[2],2310 nM (active)
same,outcome,[10],inactive
same,AC50,[3],612 nM (active)
same,AC50,[4],4590 nM (active)
same,AC50,[6],168 nM (active)
same,AC50,[7],3840 nM (active)
CCNP(=S)(OC)O/C(C)=C/C(=O)OC(C)C (stereo unspecified),AC50,[1],5760 nM (active)
same,AC50,[2],2630 nM (active)
same,AC50,[3],1330 nM (active)
same,AC50,[4],7620 nM (active)
same,AC50,[5],1.79 µM (active)
same,AC50,[6],107 nM (active)
O=C1C2CC=CCC2C(=O)N1SC(Cl)(Cl)Cl (stereo unspecified),AC50,[1],6890 nM (active)
same,AC50,[5],10 µM (active)
same,AC50,[6],16000 nM (active)
CCOP(=O)(OCC)Oc1nc(Cl)c(Cl)cc1Cl,AC50,[1],3360 nM (active)
same,AC50,[2],6110 nM (active)
same,AC50,[6],4090 nM (active)
COC(=O)c1c(C(F)F)nc(C(F)(F)F)c(C2=NCCS2)c1CC(C)C,AC50,[1],561 nM (active)
same,AC50,[2],1880 nM (active)
same,AC50,[6],1270 nM (active)
CC(C)N1C(=O)N(c2ccccc2)CSC1=NC(C)(C)C,AC50,[2],8790 nM (active)
CCCCC(C#N)(Cn1cncn1)c1ccc(Cl)cc1 (stereo unspecified),AC50,[2],2250 nM (active)
same,outcome,[3],inactive
same,outcome,[4],inactive
same,AC50,[5],8.72 µM (active)
same,AC50,[6],634 nM (active)
same,AC50,[7],563 nM (active)
COP(=O)(OC)O/C(C)=C/C(=O)N(C)C,outcome,[6],inactive
COC(=O)NC(=S)Nc1ccccc1NC(=S)NC(=O)OC,AC50,[6],10000 nM (active)
CC(C)=CC1C(C(=O)OCc2coc(Cc3ccccc3)c2)C1(C)C (stereo unspecified),AC50,[5],5.84 µM (active)
same,AC50,[6],8700 nM (active)
CCC(C)n1c(=O)[nH]c(C)c(Br)c1=O (stereo unspecified),outcome,[6],inactive
CO/N=C(/C1=NOCCO1)c1ccccc1Oc1ncnc(Oc2ccccc2Cl)c1F,AC50,[2],933 nM (active)
same,AC50,[6],1410 nM (active)
same,AC50,[7],1570 nM (active)
COC(=O)N(C(=O)N1CO[C@@]2(C(=O)OC)Cc3cc(Cl)ccc3C2=N1)c1ccc(OC(F)(F)F)cc1,outcome,[5],inactive
same,AC50,[6],102 nM (active)
CS(=O)(=O)c1cc(C(F)(F)F)ccc1C(=O)c1cnoc1C1CC1,outcome,[4],inactive
Cc1ccc(N=CN(C)C=Nc2ccc(C)cc2C)c(C)c1,outcome,[4],inactive
same,AC50,[6],5270 nM (active)
CC1(C)C(C=C(Cl)Cl)C1C(=O)OC(C#N)c1cccc(Oc2ccccc2)c1 (stereo unspecified),AC50,[4],6070 nM (active)
same,AC50,[5],12.8 µM (active)
same,AC50,[6],7550 nM (active)
